Laboratory results as given in the supplement of paper PMC11732987, “Enantioselective OTUD7B fragment discovery through chemoproteomics screening and high-throughput optimisation” (Communications Chemistry, 2025).

How the values were obtained:
Test in all cases: log2 ratio of Biotin-Ahx-Ub-VS probe labelling (fragment/DMSO); higher = less target engagement (more negative = stronger competition), active = hit call of the paper (q ≤ 0.05, log2 ratio ≤ -1)
Conditions in all cases: compound concentration: 200 uM; treatment time: 3 h
[1] = target: USP34 (UniProt Q70CQ2)
Method in brief: (§1)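 The table lists average log2 ratios of fragment over vehicle, from an unpaired t-test on global-median-normalised Spectronaut label-free quantities. Proteins with ≥2 unique peptides were used. Samples were HEK293T lysate (495 µg) treated in triplicate with fragment at 200 µM or vehicle for 3 h, then with Biotin-Ahx-Ub-VS (0.5 µM final) for 1 h, with labelled DUBs NeutrAvidin-enriched and run by diaPASEF LC-MS/MS.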

[2] = target: T1, USP36 (UniProt Q9P275)
T1 sequence (whole entry): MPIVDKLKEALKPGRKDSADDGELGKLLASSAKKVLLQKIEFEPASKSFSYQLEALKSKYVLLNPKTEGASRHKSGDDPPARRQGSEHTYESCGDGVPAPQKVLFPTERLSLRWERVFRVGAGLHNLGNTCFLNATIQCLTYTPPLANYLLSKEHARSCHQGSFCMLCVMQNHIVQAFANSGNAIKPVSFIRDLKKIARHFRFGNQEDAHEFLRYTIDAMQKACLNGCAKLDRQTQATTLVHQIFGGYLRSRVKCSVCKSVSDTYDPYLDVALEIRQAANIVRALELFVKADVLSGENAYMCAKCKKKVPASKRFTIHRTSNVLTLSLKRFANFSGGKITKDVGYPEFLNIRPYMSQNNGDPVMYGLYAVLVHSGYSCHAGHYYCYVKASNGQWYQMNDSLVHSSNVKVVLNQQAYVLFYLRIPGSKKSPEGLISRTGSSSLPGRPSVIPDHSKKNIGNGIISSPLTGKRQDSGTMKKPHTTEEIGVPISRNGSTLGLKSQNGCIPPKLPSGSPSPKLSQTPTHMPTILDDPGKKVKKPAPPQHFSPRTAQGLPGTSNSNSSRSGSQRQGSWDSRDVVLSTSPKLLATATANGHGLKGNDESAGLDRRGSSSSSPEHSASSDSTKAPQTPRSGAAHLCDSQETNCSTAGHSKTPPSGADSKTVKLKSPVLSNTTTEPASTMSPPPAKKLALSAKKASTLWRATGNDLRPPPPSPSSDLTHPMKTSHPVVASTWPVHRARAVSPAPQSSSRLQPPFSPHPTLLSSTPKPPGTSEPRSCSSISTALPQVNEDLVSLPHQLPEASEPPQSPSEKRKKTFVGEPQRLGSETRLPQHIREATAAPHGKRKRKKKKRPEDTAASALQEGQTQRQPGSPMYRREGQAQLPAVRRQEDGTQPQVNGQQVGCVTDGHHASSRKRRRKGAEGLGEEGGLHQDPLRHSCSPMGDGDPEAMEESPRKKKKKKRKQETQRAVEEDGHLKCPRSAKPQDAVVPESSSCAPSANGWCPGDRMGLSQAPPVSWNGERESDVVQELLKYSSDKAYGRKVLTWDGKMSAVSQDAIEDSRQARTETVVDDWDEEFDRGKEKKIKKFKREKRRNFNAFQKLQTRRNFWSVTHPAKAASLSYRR
Method in brief: as §1

[3] = target: T2, USP38 (UniProt Q8NB14)
T2 sequence (whole entry): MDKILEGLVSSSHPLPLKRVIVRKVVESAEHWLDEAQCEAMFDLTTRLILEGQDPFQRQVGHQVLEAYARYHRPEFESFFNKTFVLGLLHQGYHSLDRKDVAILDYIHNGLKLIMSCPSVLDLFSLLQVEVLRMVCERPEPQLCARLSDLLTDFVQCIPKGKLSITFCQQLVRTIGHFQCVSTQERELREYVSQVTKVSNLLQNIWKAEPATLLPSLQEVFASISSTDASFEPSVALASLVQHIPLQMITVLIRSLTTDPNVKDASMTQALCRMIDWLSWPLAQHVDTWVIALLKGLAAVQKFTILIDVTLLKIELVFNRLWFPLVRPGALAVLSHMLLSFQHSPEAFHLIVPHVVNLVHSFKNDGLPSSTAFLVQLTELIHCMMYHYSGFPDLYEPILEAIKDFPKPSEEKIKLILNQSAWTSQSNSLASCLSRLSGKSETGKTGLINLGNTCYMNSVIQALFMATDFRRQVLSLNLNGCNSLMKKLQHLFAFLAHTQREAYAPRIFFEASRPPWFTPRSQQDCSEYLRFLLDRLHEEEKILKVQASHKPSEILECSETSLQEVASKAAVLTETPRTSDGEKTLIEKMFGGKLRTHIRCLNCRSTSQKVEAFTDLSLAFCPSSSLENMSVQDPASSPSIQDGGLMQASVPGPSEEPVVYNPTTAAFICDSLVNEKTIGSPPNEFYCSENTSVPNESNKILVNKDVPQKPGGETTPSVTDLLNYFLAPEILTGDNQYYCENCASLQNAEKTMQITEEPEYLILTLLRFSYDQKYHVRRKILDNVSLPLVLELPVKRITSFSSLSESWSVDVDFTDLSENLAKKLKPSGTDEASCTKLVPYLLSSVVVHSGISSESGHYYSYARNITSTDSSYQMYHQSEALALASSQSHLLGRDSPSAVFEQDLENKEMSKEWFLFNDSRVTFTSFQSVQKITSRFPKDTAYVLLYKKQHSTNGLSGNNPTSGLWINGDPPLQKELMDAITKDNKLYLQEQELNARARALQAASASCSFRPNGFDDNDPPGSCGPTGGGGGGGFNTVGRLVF
Method in brief: as §1

[4] = target: T3, USP39 (UniProt Q53GS9)
T3 sequence (whole entry): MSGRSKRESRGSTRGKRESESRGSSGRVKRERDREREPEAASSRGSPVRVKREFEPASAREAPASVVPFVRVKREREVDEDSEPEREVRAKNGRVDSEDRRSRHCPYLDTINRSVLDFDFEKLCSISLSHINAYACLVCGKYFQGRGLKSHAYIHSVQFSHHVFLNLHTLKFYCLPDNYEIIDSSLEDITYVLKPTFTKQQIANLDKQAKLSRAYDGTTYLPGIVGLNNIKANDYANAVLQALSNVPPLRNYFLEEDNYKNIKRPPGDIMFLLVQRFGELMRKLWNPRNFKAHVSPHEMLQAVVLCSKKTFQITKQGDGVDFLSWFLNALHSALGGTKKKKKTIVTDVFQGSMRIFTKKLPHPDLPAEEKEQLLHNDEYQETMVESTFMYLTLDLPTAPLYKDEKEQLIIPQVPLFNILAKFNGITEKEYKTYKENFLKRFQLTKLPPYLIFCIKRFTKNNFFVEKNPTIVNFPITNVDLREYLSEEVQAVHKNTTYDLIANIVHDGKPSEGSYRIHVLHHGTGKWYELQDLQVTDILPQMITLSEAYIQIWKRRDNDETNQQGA
Method in brief: as §1

[5] = target: T4, USP4 (UniProt Q13107)
T4 sequence (whole entry): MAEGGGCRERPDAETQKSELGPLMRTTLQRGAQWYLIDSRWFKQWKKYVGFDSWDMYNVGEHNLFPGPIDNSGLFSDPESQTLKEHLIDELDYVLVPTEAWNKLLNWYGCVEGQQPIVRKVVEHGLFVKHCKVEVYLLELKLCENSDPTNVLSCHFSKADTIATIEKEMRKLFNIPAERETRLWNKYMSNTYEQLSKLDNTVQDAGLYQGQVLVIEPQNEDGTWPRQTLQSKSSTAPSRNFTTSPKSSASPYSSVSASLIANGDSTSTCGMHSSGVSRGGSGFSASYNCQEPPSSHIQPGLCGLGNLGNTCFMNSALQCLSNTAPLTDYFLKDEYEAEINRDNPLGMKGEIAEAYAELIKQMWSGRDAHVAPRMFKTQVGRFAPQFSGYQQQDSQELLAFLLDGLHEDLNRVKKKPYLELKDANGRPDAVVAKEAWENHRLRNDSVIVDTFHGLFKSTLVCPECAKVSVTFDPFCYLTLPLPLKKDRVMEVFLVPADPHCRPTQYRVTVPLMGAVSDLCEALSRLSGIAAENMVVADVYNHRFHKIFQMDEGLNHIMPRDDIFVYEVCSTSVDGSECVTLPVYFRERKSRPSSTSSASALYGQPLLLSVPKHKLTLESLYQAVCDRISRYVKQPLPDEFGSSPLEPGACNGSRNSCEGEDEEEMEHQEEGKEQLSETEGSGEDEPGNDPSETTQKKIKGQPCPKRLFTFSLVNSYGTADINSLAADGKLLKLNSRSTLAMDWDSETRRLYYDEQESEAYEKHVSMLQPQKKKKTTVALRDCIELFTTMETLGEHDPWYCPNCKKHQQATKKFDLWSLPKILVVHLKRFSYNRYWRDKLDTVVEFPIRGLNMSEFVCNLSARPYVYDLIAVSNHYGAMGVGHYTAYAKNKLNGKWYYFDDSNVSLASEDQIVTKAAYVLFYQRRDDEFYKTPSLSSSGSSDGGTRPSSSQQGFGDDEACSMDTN
Method in brief: as §1

Measured: log2 ratio of Biotin-Ahx-Ub-VS probe labelling

Chain of USP34 (Q70CQ2 whole entry, the tested form may be a part): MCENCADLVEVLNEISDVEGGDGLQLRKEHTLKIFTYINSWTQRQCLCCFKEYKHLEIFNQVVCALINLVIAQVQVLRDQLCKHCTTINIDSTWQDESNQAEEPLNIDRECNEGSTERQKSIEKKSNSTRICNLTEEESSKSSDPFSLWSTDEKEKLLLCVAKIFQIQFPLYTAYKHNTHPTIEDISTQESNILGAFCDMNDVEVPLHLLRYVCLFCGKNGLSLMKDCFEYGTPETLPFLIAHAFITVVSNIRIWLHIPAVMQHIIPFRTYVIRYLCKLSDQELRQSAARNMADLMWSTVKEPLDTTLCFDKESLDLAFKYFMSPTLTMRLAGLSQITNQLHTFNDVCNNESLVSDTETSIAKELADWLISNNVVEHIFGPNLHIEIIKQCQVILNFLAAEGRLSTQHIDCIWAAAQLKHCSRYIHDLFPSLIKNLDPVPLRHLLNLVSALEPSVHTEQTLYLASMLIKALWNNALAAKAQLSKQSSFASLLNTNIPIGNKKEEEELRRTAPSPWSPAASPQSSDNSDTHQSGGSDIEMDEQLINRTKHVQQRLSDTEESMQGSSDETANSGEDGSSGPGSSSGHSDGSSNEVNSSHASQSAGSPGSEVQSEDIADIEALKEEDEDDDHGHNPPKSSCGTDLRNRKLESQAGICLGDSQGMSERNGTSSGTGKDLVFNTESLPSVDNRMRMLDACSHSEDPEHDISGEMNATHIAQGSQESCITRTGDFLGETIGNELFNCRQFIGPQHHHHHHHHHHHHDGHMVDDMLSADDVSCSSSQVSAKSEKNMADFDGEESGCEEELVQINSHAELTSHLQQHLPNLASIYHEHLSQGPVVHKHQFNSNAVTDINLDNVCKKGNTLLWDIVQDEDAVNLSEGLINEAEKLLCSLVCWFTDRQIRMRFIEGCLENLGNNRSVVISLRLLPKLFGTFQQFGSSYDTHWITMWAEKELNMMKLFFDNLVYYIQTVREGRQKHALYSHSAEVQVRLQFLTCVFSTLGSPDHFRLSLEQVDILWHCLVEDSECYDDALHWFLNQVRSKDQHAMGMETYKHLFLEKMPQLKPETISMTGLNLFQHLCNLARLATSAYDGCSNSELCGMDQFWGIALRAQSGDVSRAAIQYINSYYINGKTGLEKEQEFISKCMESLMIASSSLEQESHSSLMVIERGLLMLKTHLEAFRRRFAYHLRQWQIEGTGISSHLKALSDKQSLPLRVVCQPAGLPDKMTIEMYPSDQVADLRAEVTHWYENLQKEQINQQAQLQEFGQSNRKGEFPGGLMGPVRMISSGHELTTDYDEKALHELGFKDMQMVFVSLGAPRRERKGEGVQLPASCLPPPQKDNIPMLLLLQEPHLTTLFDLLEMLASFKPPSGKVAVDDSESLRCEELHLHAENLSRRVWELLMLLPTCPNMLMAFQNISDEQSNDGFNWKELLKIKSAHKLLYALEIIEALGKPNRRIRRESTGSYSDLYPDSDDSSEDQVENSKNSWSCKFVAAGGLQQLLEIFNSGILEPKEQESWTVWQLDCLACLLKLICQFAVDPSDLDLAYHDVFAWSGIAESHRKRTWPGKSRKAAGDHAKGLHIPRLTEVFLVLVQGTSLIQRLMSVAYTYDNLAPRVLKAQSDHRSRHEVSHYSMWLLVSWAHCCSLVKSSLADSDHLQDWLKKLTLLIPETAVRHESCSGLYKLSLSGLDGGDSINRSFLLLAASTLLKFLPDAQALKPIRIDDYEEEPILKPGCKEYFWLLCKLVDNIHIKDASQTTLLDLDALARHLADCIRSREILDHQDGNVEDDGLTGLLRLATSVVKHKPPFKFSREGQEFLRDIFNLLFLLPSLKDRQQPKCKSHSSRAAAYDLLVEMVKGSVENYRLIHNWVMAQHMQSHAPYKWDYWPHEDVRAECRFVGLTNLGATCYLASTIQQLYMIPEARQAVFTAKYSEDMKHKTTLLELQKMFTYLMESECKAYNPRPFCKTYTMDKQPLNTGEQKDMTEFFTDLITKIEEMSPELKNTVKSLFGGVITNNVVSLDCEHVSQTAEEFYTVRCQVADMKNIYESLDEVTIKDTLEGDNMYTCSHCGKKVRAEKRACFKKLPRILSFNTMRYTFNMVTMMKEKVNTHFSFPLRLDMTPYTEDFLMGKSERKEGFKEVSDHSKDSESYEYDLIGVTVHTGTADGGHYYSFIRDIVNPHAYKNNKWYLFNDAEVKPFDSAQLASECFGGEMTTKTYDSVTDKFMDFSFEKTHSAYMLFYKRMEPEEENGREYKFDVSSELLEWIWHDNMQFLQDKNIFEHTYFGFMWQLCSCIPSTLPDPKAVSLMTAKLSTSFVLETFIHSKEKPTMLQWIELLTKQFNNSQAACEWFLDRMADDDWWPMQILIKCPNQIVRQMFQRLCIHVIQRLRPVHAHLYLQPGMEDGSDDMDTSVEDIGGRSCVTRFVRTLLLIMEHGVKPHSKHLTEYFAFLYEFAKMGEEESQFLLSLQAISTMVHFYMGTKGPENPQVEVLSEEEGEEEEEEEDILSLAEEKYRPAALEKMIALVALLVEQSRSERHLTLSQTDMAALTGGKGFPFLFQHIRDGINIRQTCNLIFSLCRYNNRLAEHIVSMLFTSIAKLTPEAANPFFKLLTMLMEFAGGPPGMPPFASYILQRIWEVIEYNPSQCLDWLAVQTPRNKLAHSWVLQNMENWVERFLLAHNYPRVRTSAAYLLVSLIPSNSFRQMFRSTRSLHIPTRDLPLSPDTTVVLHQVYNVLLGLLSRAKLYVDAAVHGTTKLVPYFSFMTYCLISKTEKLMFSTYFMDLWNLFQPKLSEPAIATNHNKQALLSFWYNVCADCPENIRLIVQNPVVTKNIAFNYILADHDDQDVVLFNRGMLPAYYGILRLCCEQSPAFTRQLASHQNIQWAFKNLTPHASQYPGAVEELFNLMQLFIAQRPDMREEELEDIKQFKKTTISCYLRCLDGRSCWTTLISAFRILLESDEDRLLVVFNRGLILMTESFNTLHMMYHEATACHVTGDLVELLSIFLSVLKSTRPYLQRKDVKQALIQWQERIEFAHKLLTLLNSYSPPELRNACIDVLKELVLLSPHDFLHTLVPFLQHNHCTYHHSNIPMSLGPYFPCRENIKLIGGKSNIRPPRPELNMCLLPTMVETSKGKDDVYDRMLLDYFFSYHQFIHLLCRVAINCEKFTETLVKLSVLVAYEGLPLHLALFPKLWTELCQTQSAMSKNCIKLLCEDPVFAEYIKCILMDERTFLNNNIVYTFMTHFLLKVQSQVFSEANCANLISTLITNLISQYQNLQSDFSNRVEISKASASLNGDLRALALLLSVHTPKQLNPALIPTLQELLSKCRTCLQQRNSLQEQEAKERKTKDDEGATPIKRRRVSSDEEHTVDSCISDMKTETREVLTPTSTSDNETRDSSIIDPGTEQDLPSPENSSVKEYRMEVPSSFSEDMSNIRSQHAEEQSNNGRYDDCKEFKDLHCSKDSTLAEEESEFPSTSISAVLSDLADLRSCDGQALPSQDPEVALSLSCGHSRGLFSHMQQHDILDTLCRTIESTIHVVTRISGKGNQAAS

O=C(CCl)Nc1cc2c(cc1Cl)OCCCO2
inactive: [1] 0.0191 | [2] -0.11 | [3] 0.0869 | [4] 0.0922 | [5] 0.154
